Laboratory results published in PubChem BioAssay (NCI).
This is part of a sample that, as a whole, favours compounds with a hit. Of some 83,000 tested, about 20% had one in any assay.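 Assay: single dose, 48 h. Readout: percent growth (0 = no net growth; negative = cell death). Active: <10.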 Unmarked numbers belong to inactive results. Calls of active or inactive are those of the source.

What follows are molecules tested on MDA-MB-468 breast (assay: NCI-60 one-dose screen, 48 h (100 = growth as untreated, 0 = no growth, -100 = all killed)). Details: 10 µM unless noted.
`CCn1c(Cc2ccccc2Nc2c(Cl)cccc2Cl)nnc1SCC(=O)Nc1cccc(OC)c1` was tested, and the growth was 75%. `O=C(/C=C/c1ccc(Cl)cc1)c1ccc(Cl)cc1` was tested, and the growth was 88.3%. With `O=C(Nc1ccccc1)c1cc(Cl)ccc1O` the growth was 47.6%. Work on `CC1CC(C)(C)OB(OC(C)CC(C)(C)OB2OC(C)CC(C)(C)O2)O1` (stereo not given) yielded a growth of 105%. Molecule `CC(C)=CCC[C@H](C)c1ccc(C)c2c1OCN(CCO)C2` has a growth of 82.5%. With `CCCCCCCCCCCCCCCCCCOP(=O)(O)O` the growth was 108%. `Cc1ccc2c(n1)C(=O)C(Cl)=C(Nc1cccc(C(C)C)c1)C2=O` was tested, and the growth was -9.52% (active). `COC1=C(OC)C(=O)C(OC)=C(OC)C1=O` was tested, and the growth was 33.4%. `C=C(C)[C@@H]1CC[C@]2(C(=O)O)CC[C@]3(C)[C@H](CC[C@@H]4[C@@]5(C)C[C@@H](CC#Cc6ccccc6C)C(=O)C(C)(C)[C@@H]5CC[C@]43C)[C@@H]12` showed a growth of 17.2%. In the case of `CN1C=CN(Cc2ccc(-c3ccccn3)nc2)[CH-]1.CN1C=CN(Cc2ccc(-c3ccccn3)nc2)[CH-]1.[Au+3]`, the growth is reported as -19.2% (active). With `CO[C@@]12[C@@H]3NC3CN1C1=C(C(=O)C(N)=C(C)C1=O)[C@@H]2COC(N)=O` (stereo not given in full) the growth was -14.1% (active). Work on `N#CC1=C(N)Oc2c(sc3c(Br)cccc23)C1c1ccc(F)cc1` (stereo not given) yielded a growth of 11%. For `C#CCOc1ccc(C2=NN(CCCC)C3N=C(Cl)c4ncn(CCCC)c4N23)cc1OCC#C` (stereo not given), the growth was 80.4%. `CNS(=O)(=O)c1cccc(-c2ccc3c4c(n(C)c(=O)c3c2)-c2ccccc2C4=O)c1` gave a growth of 83.4%. `COC(=O)Cc1cc(COC(C)=O)ccc1C` showed a growth of 108%. `N[C@H](C(=O)O)[C@@H]1CC(Cl)=NO1` was tested, and the growth was 29.4% [20 µM]. `CCCCCCCCCCCCCCCCCCNC(=S)N/N=C/c1ccc(OC)c(OC)c1` gave a growth of 93.5%. `N#CC1(O)CCCCC1` showed a growth of 108%. With `CC(C)(C)c1ccc([I+]c2ccc(C(C)(C)C)cc2)cc1` the growth was -26% (active). With `Fc1ccc(-c2cc3nc(C(Cl)Cl)nc(-c4ccc(Cl)cc4)n3n2)cc1` the growth was -76.3% (active). `CCN(CC)CCOC(=O)c1cc(OCc2ccccc2)c(OCc2ccccc2)c(OCc2ccccc2)c1` gave a growth of 44%. With `c1ccc(N2CCN(c3nncc4ccccc34)CC2)nc1` the growth was 93.3%. `Cn1cc(-c2nc(-c3c[nH]c4ccccc34)cs2)c2cccnc21` was tested, and the growth was -12.5% (active). `CCN1C/C(=N\S(=O)(=O)c2ccccc2)N(CC)C1=S` gave a growth of 97.7%. `O=C1NC(=C(Cl)Cl)/C(=N\S(=O)(=O)NCc2ccccc2)N1` was tested, and the growth was 45.1%.
